Several values for one entry are separate records, joined by “and”; a condition that tells them apart may be missing. Identical values can stand only once. Records with an inconclusive call do not appear. Entries that show only a call come without a potency. Where a structure was tested more than once in an assay, its records may differ in their call. Activity calls are given as the source filed them. Calls follow the shape of the full dose curve.
Target: Muscarinic acetylcholine receptor M1 (Homo sapiens) (UniProt P11229)
Sequence (P11229 whole entry, looked up): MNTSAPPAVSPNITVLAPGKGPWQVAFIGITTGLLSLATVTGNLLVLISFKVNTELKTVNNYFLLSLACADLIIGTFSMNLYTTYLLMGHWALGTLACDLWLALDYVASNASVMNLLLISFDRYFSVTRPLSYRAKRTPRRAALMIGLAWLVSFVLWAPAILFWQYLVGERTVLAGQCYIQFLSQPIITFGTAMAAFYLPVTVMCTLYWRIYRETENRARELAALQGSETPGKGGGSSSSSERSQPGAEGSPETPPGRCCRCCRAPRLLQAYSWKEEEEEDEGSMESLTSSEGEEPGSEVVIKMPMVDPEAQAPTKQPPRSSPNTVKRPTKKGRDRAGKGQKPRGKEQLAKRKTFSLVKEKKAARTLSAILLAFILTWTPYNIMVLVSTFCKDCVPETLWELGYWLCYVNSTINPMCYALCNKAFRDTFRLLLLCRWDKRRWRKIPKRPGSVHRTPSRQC
Assay: Cholinergic receptor muscarinic 1 (CHRM1) small molecule antagonists, cell-based qHTS assay (AID 1963588); also: nearly all actives have a fitted effect of over 40% in size
Conditions: CHRM1-CHO antagonist mode, calcium flux fluorescence; series mostly up to 61.5 µM
Method in brief: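 CHRM1-CHO calcium-flux assay, antagonist mode. Cells were seeded 18 h, dye-loaded 1 h at 37 C and given compound for 5 min at RT, then acetylcholine was added at 50nM. FDSS fluorescence was read 3 min; 15 concentrations, three runs.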
Potency is read from the fitted curve at half-maximal effect.

SMILES | Potency
COc1ccccc1[N+](=O)[O-] | inactive
C=CCc1ccc(OC)c(OC)c1 | inactive
c1ccc(Nc2ccccc2)cc1 | inactive
Cc1cc(C2(c3cc(C)c(O)cc3C)OS(=O)(=O)c3ccccc32)c(C)cc1O | inactive
CCC(=O)OC/C=C/c1ccccc1 | inactive
CC(C)=CCl | inactive
Cc1cccc(C)c1O | inactive
Oc1ccc(O)cc1 | inactive
CC(C)CC(C)CC(O)CC(C)C (stereo not drawn) | inactive
CCCCC/C(C=O)=C\c1ccccc1 | inactive
O=CCc1ccccc1 | inactive
c1ccc2cc3c(ccc4ccccc43)cc2c1 | inactive
CCCCNC(N)=O | inactive
O=c1c(O)c(-c2ccc(O)cc2)oc2cc(O)cc(O)c12 | inactive
COc1ccc(C(=O)c2ccccc2)c(O)c1 | inactive
O=C(Cl)c1c(Cl)c(Cl)c(C(=O)Cl)c(Cl)c1Cl | inactive
Nc1ccc(Nc2ccccc2)cc1 | inactive
C=CCCCCCCCCCC | inactive
c1ccc2[nH]ccc2c1 | inactive
O=S(=O)(O)c1ccc2cc(O)ccc2c1 | inactive
CCCCC(CC)CO (stereo not drawn) | inactive
CC(=O)C1=C(C)[C@@H]2C[C@@]3(C1)[C@H](C)CC[C@H]3C2(C)C | inactive
CC(=O)Nc1ccc2c(c1)Cc1cc(NC(C)=O)ccc1-2 | inactive
O=C(O)c1ccc2c(c1)C(=O)OC2=O | inactive
CN(C)CCOC(C)(c1ccccc1)c1ccccn1 (stereo not drawn) | 18.8 µM (active) and 4.1 µM (active)
C[Si](C)(C)O[Si](C)(C)C | inactive
Nc1ccccc1[N+](=O)[O-] | inactive

SMILES | Potency
C=C(C)C(=O)O[C@H]1C[C@@H]2CC[C@@]1(C)C2(C)C | inactive
CC/C(C)=N/O | inactive
O=C=NCCCCCCN=C=O | inactive and 27 µM (active)
O=C(O)CC(O)C(=O)O (stereo not drawn) | inactive
C=C(C)C(=O)OCCOC(=O)C(=C)C | inactive
CCCCCCCCCC(=O)O | inactive
CCCC(C)=O | inactive
Cc1cc(C)c(O)c(C)c1 | inactive
O=C1O[C@H](CO)[C@@H](O)[C@H](O)[C@H]1O | inactive
O=C(c1ccccc1)c1ccc(O)c(O)c1O | inactive
COC(=O)c1ccc(C=O)cc1 | inactive
CCCCCCCCCCC=CC1CC(=O)OC1=O (stereo not drawn) | inactive
Oc1ccc2ccccc2c1N=Nc1ccccc1 | 472 nM (active) and inactive
O=C(CC(C(=O)OC1CCCCC1)S(=O)(=O)O)OC1CCCCC1 (stereo not drawn) | inactive
O=[Se](O)O | inactive
O=C1OC(c2ccc(O)cc2)(c2ccc(O)cc2)c2ccccc21 | inactive
c1cc(-c2ccncc2)ccn1 | inactive
CC(C)OB(OC(C)C)OC(C)C | inactive
CC(=O)Nc1ccc(C(=O)CCl)cc1 | inactive
CCCCCCCCCCCCCCCC[N+](C)(C)Cc1ccccc1 | 410 nM (active)
CCC(=O)O | inactive
CC(=O)OC/C=C(C)/C=C/C=C(C)/C=C/C1=C(C)CCCC1(C)C | inactive
CCCCOCCOC(=O)c1ccccc1C(=O)OCCOCCCC | inactive
CCCCC/C=C\C/C=C\CCCCCCCC(=O)O | inactive
CC1(C)CC(N=C=O)CC(C)(CN=C=O)C1 (stereo not drawn) | 17000 nM (active)
Cc1cccc(O)c1 | inactive

Reference: PubChem BioAssay (Tox21)
